Compound activity: PubChem BioAssay, Broad Institute
A selection: hits, their analogues and other compounds. The true share with any hit is near 4.8%.
HIF activator: HIF pathway transcriptional activation; U2OS HRE-luciferase reporter, luminescence; normalized: DMSO 0%, desferrioxamine 100%; activation, % at 7.5 µM (by protocol); actives 0.32% (n = 300,000);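 active means mean activation of at least 10% of the iron chelator positive control signal, with at least half of replicates also reaching 10%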
Mot1-301 SUMO: SUMOylation pathway inhibition by Mot1-301 growth rescue | S. cerevisiae Mot1-301 growth rescue, ATP luminescence, 38.5C; percent above DMSO median, 100 means doubled | growth rescue, % at 18.8 µM | actives 1% (n = 320,000);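 active means every valid replicate shows activation above 250% relative to neutral control wells; inactive means the rest, any valid replicate at or below 250%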;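 further: OY570 slx delta 5 strain wells were the positive control but not used for scaling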
ALR inh: human ALR oxidase inhibition via reduced H2O2; inhibition, % (concentration not given with the values); AID 485317; purified ALR, DTT oxidation, H2O2 HRP-luminol luminescence; actives 3.8% (n = 290,000);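 active means mean replicate inhibition above about 79%, with every replicate also reaching it, limit read from the data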
Target sequence (P55789 whole entry, looked up): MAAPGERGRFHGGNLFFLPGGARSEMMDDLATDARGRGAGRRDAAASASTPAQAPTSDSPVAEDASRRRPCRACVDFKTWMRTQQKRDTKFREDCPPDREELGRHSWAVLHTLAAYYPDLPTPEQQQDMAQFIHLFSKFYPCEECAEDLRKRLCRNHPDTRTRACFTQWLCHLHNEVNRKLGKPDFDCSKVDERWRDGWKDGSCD
AI-2 QS modul: modulates the Vibrio harveyi AI-2 quorum sensing system; Vibrio harveyi JMH597 AI-2 luminescence/OD600 ratio, 9 h; active compounds read low; strain lacks LuxN and CqsS sensors; 0 = neutral-control median; activity change, % at 7.5 µM; actives 0.4% (n = 300,000); in the data active means activity change below about -75%, passing the limit was not always enough;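 further: luminescence divided by OD600 gain over 9 h not by final OD600 alone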
Starred values were filed as active, the others as inactive; · = no result given.

SMILES | HIF activator | Mot1-301 SUMO | ALR inh | AI-2 QS modul
Cc1ccc(Nc2c(-c3ccc(N(C)C)cc3)nc3ncccn23)cc1 | 1 | 328* | 68 | 21
COc1ccc(C(=O)NCC(=O)OCC(=O)NCc2ccc3c(c2)OCO3)cc1 | · | 4 | -5 | ·
CCCc1ccc2oc(C(=O)N(C)Cc3nccs3)c(C)c2c1 | 3 | 11 | 5 | -2
CC(=O)Nc1ccc(N2CCN(C(=O)c3cccs3)CC2)cc1 | 0 | -13 | -18 | 10
CCC(=O)N1CCN=C1SCc1cccc(F)c1 | -1 | -6 | 97* | -2
COc1cc(/C=N\NC(=O)CC(=O)NCCc2ccccc2)ccc1O | 0 | 137 | 99* | 20
CC(=O)CSc1nc2ccccc2s1 | 1 | -8 | 98* | -12
N#Cc1cnc(SCCc2ccccc2)nc1N | 1 | 10 | -2 | -2
COc1ccc(-c2nc(CS(=O)(=O)CC(=O)NCc3cccc(F)c3)c(C)o2)cc1 | 0 | -3 | 97* | 22
CC(C)c1ccc(NC(=O)CCNS(=O)(=O)c2cc(Br)cnc2N)cc1 | 0 | 1 | -17 | 35
COc1ccc(CNC(=O)CN2CCN(c3ccccc3)CC2)cc1 | 0 | -5 | · | -1
CCOc1ccc(NC(=O)CN(C)S(=O)(=O)c2cccc3cccnc23)cc1 | 0 | 8 | -10 | 17
COc1ccc(C2=NN(CC(=O)NCC(OC)OC)C(=O)CC2)cc1 | -15 | 3 | 7 | 7
CCCCOc1ccc(CC(=O)NO)cc1 | 0 | 170 | 91* | -6
O=C(c1ccccn1)N1CCN(c2cccc(C(F)(F)F)c2)CC1 | -1 | 363* | 2 | 26
CC(C)[C@H](NC(=O)c1ccccc1)C(=O)OCC(=O)NCCc1ccc(F)cc1 | -1 | -5 | -5 | 9
Cc1cccc(N2CCN(C(=O)C3CCN(S(=O)(=O)c4c(C)noc4C)CC3)CC2C)c1 (configuration not stated) | 0 | -2 | 98* | 14
CCOC(=O)c1c(Cc2ccccc2)c[nH]c1C | 3 | -8 | 95* | -3
O=C(NC(=S)N(Cc1ccccc1)c1ccccn1)C1CC1 | 0 | 1 | 99* | 0
CNC(=O)c1nnsc1S(=O)(=O)c1ccc(Cl)cc1 | -1 | · | · | -95*
Oc1ccc(C=Nc2ccc(N3CCOCC3)cc2)c(O)c1 | 2 | -5 | 99* | 4
NC(=O)N/N=C/c1coc2ccc3ccccc3c2c1=O | 0 | 334* | -17 | 2
CC(=O)NNC(=O)c1cc2sccc2s1 | 0 | -17 | · | 12
COc1cc(C(=O)Nc2ccc(Nc3ccccc3)cc2)cc(OC)c1OC | 1 | 24 | 66 | 18
C(=C\c1ccco1)/c1nc2ccccc2[nH]1 | 1 | -2 | 98* | 8
SMILES | HIF activator | Mot1-301 SUMO | ALR inh | AI-2 QS modul
O=C(NCCCn1ccnc1)c1cc(-c2cccs2)on1 | 38* | -11 | -4 | 22
CCc1ccc(C(=O)CSc2nc(N)cc(=O)[nH]2)cc1 | 0 | 2 | · | 22
O=C(Nc1ccc(S(=O)(=O)Nc2nccs2)cc1)c1c(F)c(F)c(F)c(F)c1F | 0 | 4 | -3 | 6
Cc1cccc(C(=O)Nc2cccc(C(=O)N3CCOCC3)c2)c1 | 1 | -12 | -6 | 0
COc1cccc(C(=O)Nc2cc3c(cc2N2CCCC2)n(C)c(=O)n3C)c1 | -1 | -7 | 99* | 15
CCn1c(=O)cc(OCC(=O)N2CCN(C(=O)c3ccco3)CC2)c2ccccc21 | 0 | 707* | -4 | 7
Cc1cccc(C)c1-n1c(SCC(=O)N2CC(=O)Nc3ccccc32)nc2ccccc2c1=O | 0 | -1 | -8 | -6
CN(CC(=O)Nc1cccc(C(F)(F)F)c1)C1=NS(=O)(=O)c2ccccc21 | · | 0 | -11 | ·
COc1ccc(/C=N/NC(=O)c2cc(C)oc2C)cc1OC | 0 | 16 | -10 | 4
O=C(Nc1ccnn1C1CCN(C2CCOCC2)CC1)c1cccc(F)c1 | 1 | 229 | -4 | 25
Cc1ccc(C(=O)N2CCCC(Nc3ccc(F)cc3)C2)cc1C (configuration not stated) | 0 | 17 | 99* | 14
O=C(NCc1cccc2[nH]ccc12)C1CCC(=O)N(CCc2ccccc2)C1 (configuration not stated) | 0 | 0 | -2 | 26
COc1ccc(-c2cn[nH]c2N)cc1 | 0 | 3 | 91* | -6
Cc1ccc([C@@H]2CC=C(C(=O)O)[C@H](c3cccc(Cl)c3)N2S(=O)(=O)c2ccccc2C)cc1 | · | 295* | · | ·
C=C(C)Cn1c(=O)c2c(nc3n2CCCN3CCc2ccccc2)n(C)c1=O | 0 | -13 | 7 | 30
Cc1ccn(CCC(=O)NC2CC(C)(C)Cc3c2cnn3-c2ccccc2C)n1 (configuration not stated) | 2 | -4 | 3 | 17
COc1ccc(NC2CS(=O)(=O)CC2NCc2ccco2)cc1 (configuration not stated) | 0 | · | 99* | 8
CC(C)[N+](C)(C)CC(O)CN(c1ccccc1)c1ccccc1 (configuration not stated) | -1 | 26 | 98* | 14
COc1cc(NC(=O)c2ccccc2F)ccc1NC(=O)c1cc2ccccc2o1 | -1 | 114 | -11 | 16
COc1cc(Cn2c(-c3ccc(O)c(OC)c3)nc3ccccc32)ccc1O | -1 | -8 | 99* | 7
CCn1c(CNc2ccccc2Cl)nnc1SCCN1CCCCC1 | 0 | -3 | -4 | 15
O=C(Cn1cnc([N+](=O)[O-])n1)c1ccccc1 | 0 | 27 | -52 | 11
Clc1ccc(-c2nc3ncccn3c2Nc2ccc3c(c2)OCO3)cc1 | 1 | -14 | 0 | 17
COC(=O)c1cccn(CC(=O)c2ccc(Cl)cc2)c1=O | 0 | · | 1 | -8
c1ccc(Nc2nc(-c3cccs3)cs2)nc1 | 1 | 70 | 37 | 1
SMILES | HIF activator | Mot1-301 SUMO | ALR inh | AI-2 QS modul
Cc1cccc(CCNC(=O)C2CCCN(S(=O)(=O)c3cnc[nH]3)C2)c1 (configuration not stated) | · | -18 | 68 | 35
O=C(NCC1CCCO1)C1CC(=O)N(c2ccccc2)C1 (configuration not stated) | 0 | 1 | · | 9
COc1ccc(CCNC(=O)COc2ncnc3ccccc23)cc1OC | 0 | 3 | -1 | 1
O=C(Cn1nnc2ccccc21)N/N=C\c1cccs1 | 0 | -1 | -31 | -65
O=C(COc1cccc(Cl)c1)Nc1ccc(N2CCOCC2)cc1 | 0 | 12 | 10 | 21
Cc1ccc(OC(=O)COc2ccccc2C)c(-n2nc3ccccc3n2)c1 | 3 | -24 | 96* | 9
O=C(NCC1CCCO1)c1cc(-c2ccc(F)cc2)no1 (configuration not stated) | 14* | 4 | -1 | 23
Cc1noc(NS(=O)(=O)c2ccc(NC(=O)c3ccoc3C)cc2)c1C | 0 | 14 | 12 | 18
COc1ccc(CCN(C)Cc2ccc(OC)c(OCc3ccccc3)c2)cc1OC | 0 | -3 | -5 | 8
